Results on 91 compounds are retold here after PubChem BioAssay AID803 (The Scripps Research Institute Molecular Screening Center, 2007).

Each structure is given as a SMILES string. Hit rate of the full screen: of about 140,000 compounds, about 680 (0.49%) were called active. The list comes from a sample in which actives are over-represented; it also holds similar structures and randomly drawn compounds. Values without a mark were called inactive. Cut-off read from the data, not from the text of the source: active = activation above about 5% (passing the limit was not always enough); inactive = the rest.

Chain of Galanin receptor type 2 (Homo sapiens) (O43603 whole entry, looked up): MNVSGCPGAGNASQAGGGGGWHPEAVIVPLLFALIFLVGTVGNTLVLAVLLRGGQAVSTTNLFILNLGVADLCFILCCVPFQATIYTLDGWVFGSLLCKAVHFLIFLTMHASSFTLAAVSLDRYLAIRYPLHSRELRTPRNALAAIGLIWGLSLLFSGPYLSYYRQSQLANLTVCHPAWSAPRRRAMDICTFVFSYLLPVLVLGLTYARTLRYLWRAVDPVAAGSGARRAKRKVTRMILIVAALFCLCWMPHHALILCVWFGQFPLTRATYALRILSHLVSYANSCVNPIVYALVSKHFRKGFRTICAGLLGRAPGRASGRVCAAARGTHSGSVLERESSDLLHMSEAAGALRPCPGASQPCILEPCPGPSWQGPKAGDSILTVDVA

This assay concerns the target Galanin receptor type 2 (Homo sapiens) (UniProt O43603). The assay can be described thus: GALR2 receptor agonists, primary screen, cell-based (AID 803).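 Note: 0% = vehicle buffer wells and 100% = reference agonist at full effect.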 The following applies: GALR2-expressing cells, agonist activation read-out; at 5.6 µM; active compounds read high.
In the case of `OC(COCc1ccco1)CN1CCN(c2ccccc2)CC1` (stereo unspecified), the activation was -1.72%.

With `O=C(COC(=O)CCCNC(=O)c1ccc(Cl)cc1)Nc1cc(Cl)ccc1Cl`, the activation was -0.66%.

For the compound `Cc1cc(C(=O)N/N=C/c2ccc(O)c([N+](=O)[O-])c2)c(C)n1-c1ccc(F)cc1`, the activation was 1.21%.

As to `COc1ccc(C(=O)Nc2ncc3c(n2)-c2ccccc2CC3)cc1`, the activation was -1.58%.

For `N#Cc1c(NC(=O)c2ccc(N3CCOCC3)c([N+](=O)[O-])c2)sc2c1CCCC2`, the activation is -1.06%.

`CCC1C(=O)c2ccccc2N(C)C1=O` (stereo unspecified): the activation was -2.42%.

Consider `O=C(Nc1ccccc1)/C(=C/c1ccc([N+](=O)[O-])cc1)NC(=O)c1ccccc1`, for which the activation was 5.48% (active).

For the compound `FC(F)(F)c1cc(-c2cccs2)nc(NCc2ccco2)n1`, the activation was -1.85%.

On to `CCc1nnc(NC(=O)C2CC(=O)N(c3ccc4c(c3)OCCO4)C2)s1` (stereo unspecified), for which the activation was 0.1%.

With `CCOc1ccc(C(O)Cn2c(=N)n(CCN3CCCCC3)c3ccccc32)cc1` (stereo unspecified), the activation is 25.8% (active).

On to `CC(=O)Nc1ccc(/C(C)=N/NC(=O)CN(c2ccccc2Br)S(C)(=O)=O)cc1`, for which the activation was -0.42%.

Consider `O=C(NCC1CCCO1)/C(=C/c1ccc(Cl)cc1)NC(=O)c1ccccc1` (stereo unspecified), for which the activation was -1.2%.

Take `CCOc1ccc(Br)cc1S(=O)(=O)Nc1ccc(C(=O)OC(C)C(=O)N(C)c2ccccc2)cc1` (stereo unspecified): the activation was -0.52%.

As for `Cc1ccc(-c2cn3cc([N+](=O)[O-])ccc3n2)cc1`, the activation was -1.19%.

Turning to `COc1ccc(C(=O)Cn2nnc(-c3ccc(N4CCOCC4)cc3)n2)cc1OC`, the activation is -0.59%.

With `O=C(/C=C/c1ccc(Cl)cc1)N1CCN(c2ccccc2[N+](=O)[O-])CC1`, the activation is -1.19%.

With `COc1cccc(/C=N/Nc2ncc(C(F)(F)F)cc2Cl)c1O`, the activation was 0.04%.

`O=C(NN1C(=O)C2C3C=CC(C3)C2C1=O)c1ccco1` (stereo unspecified): the activation is -0.17%.

As for `CCN(c1ccccc1)S(=O)(=O)c1ccc(C(=O)Nc2nccs2)cc1`, the activation is -3.23%.

`COc1ccc(C(=O)n2nc(-c3ccc(C)cc3)nc2N)cc1OC`: the activation is -1.18%.

In the case of `Cc1ccc(Cc2c(C)nc3nc(SCC(=O)NCCN4CCOCC4)nn3c2C)cc1`, the activation was 24.8% (active).

With `CN(C)CCCn1c(N)c(C#N)c2nc(C#N)c(C#N)nc21`, the activation was 5.27%.

Take `CCO/N=C(/C)c1c(O)cc(-c2ccccc2)n(-c2ccccc2)c1=O`: the activation was 0.26%.

As for `Cc1ccccc1N(C(=O)Cc1cccs1)C(C(=O)NC1CCCCC1)c1cn(C)nc1C` (stereo unspecified), the activation was -0.31%.

For the compound `CSc1ccc(/C=C/C(=O)NC23CC4CC(CC(C4)C2)C3)cc1`, the activation was -1.84%.

On to `Cc1sc2nc(COC(=O)C(NC(=O)c3ccc(Cl)cc3Cl)C(C)C)[nH]c(=O)c2c1C` (stereo unspecified), for which the activation is -1.47%.

With `CCN(/N=C/c1ccc(N(C)C)cc1)c1nc2ccccc2[nH]1`, the activation was -1.85%.

For `CCC(C)C(=O)Nc1cc([N+](=O)[O-])ccc1Cl` (stereo unspecified), the activation is -0.24%.

On to `CC(=O)NCCC(=O)Nc1nc(C)c(Cc2ccc3c(c2)OCO3)s1`, for which the activation was -0.64%.

Turning to `Cc1noc(/C=C/c2ccco2)c1S(=O)(=O)N1CCC(C(=O)Nc2ccc(Cl)cn2)CC1`, the activation is -1.28%.

With `C=CCN(CC=C)S(=O)(=O)c1ccc(C(=O)Nc2sc3c(c2C(N)=O)CCCCC3)cc1`, the activation is -0.72%.

Consider `NCCCC[C@@H]1NC(=O)[C@H](CCC(=O)O)NC(=O)c2cc([N+](=O)[O-])cc(I)c2NCC[C@@H](C(N)=O)NC1=O`, for which the activation was -0.98%.

For `CC(=O)c1ccc(NC(=O)Nc2ccc([N+](=O)[O-])cc2C)cc1`, the activation is -1.71%.

For the compound `Cc1cc(-c2cccs2)nc(-n2cccc2)n1`, the activation was -2.57%.

`Cc1cccc(OCC(O)Cn2c(=N)n(CCN3CCOCC3)c3ccccc32)c1` (stereo unspecified): the activation was -1.56%.

With `c1ccc2c(c1)CSc1sccc1C2=C1CCNCC1`, the activation is -2.25%.

In the case of `O=C(Nc1cccc2ncccc12)c1ccc(-c2ccc(Cl)cc2Cl)o1`, the activation was -3.29%.

Regarding `COC(=O)C1=CN(C)C=C(C(=O)OC)C1c1ccc(Cl)cc1Cl`, the activation was 7.44% (active).

With `CCOC(=O)Cc1csc(NC(=O)Nc2ccccc2)n1`, the activation is -2.31%.

Turning to `COc1ccc(NC(=O)CN2C(=O)C(c3ccccc3)=NC23CCCCCC3)cc1OC`, the activation is -2.09%.

As to `CCc1cc(C(=O)OC)c(NC(=O)CC2Sc3ccc(C(F)(F)F)cc3NC2=O)s1` (stereo unspecified), the activation is 1.46%.

Take `COc1ccc(C(=O)CN2C(=O)NC(C)(c3ccc(C)cc3)C2=O)cc1OC` (stereo unspecified): the activation is 10.3% (active).

Consider `CC1(C)CC(=O)C=C(NCCN2CCNCC2)C1`, for which the activation was 33.1% (active).

`COc1ccccc1C1CC(=O)n2c(nc(-c3ccccc3)c2-c2ccccc2)S1` (stereo unspecified): the activation was -1.18%.

In the case of `COCCNC(=S)N/N=C/c1c(C)[nH]c2ccccc12`, the activation was -0.61%.

In the case of `Cn1c(=O)oc2cc(S(=O)(=O)N3CCC(C(=O)Nc4ccc(OC(F)(F)F)cc4)CC3)ccc21`, the activation was 9.92% (active).

In the case of `COc1cc(/C=N\NC(=O)c2nonc2N)c(OC)cc1Br`, the activation was -0.75%.

For the compound `COc1ccccc1N1N=C(c2cccs2)CC1c1ccccc1` (stereo unspecified), the activation is 13.1% (active).

Consider `CCOc1ccc2nc(NC(=O)c3cc([N+](=O)[O-])ccc3N3CCOCC3)sc2c1`, for which the activation was -0.53%.

As for `CCOc1ccc(Br)cc1CSC(=N)N`, the activation was -1.41%.

Turning to `CC(C)Cn1c(N)c(C(=O)NCc2cccs2)c2nc3ccccc3nc21`, the activation was 29.6% (active).

As for `CSc1nc(C)cc(SC(C(C)=O)C(=O)Nc2ccccc2)n1` (stereo unspecified), the activation is -0.36%.

On to `COc1ccc(C(=O)OCC(=O)NC(=O)CCSc2ccccc2)cc1`, for which the activation is -1.93%.

In the case of `Cc1c(C(=O)c2cccc([N+](=O)[O-])c2)c2ccccn2c1CCC#N`, the activation is 0.65%.

In the case of `COc1cc(/C=N/n2c(C)n[nH]c2=S)ccc1OCc1ccccc1`, the activation is 1.11%.

As to `Cc1nn(-c2ccccc2)c(NC(=O)c2cccs2)c(-c2ccc(Cl)cc2)c1=O`, the activation is -0.28%.

With `O=C(O)c1cccc(N2C(=O)Nc3ccccc3N2O)c1`, the activation was -0.65%.

For `Cc1cc2c(C)nc(N/N=C/c3ccccc3)nc2o1`, the activation is 0.45%.

For `CC12CN3CC(C)(CN(C1)C3c1ccc(Cl)cc1Cl)C2=O` (stereo unspecified), the activation is -0.09%.

Take `Cc1cc(O)ccc1NC1=CC(=O)CC(C)(C)C1`: the activation is -0.24%.

Turning to `O=C(Nc1ccccc1F)c1ccccc1-c1ccccc1`, the activation is -0.61%.

Take `C=CCN(CC=C)S(=O)(=O)c1ccc(C(=O)Nc2nc3c(s2)CCc2ccccc2-3)cc1`: the activation is 9.18% (active).

For the compound `CC1(C)CC(=O)C=C(NCCCN2CCCC2=O)C1`, the activation was -3.74%.

`COc1cccc(N2CCN(C(=O)Nc3ccc4c(c3)NC(=O)CO4)CC2)c1`: the activation was -2.77%.

In the case of `C=CCOc1nc2c(c(=O)n(C)c(=O)n2C)n1Cc1ccc(Cl)cc1Cl`, the activation was 1.61%.

In the case of `CC(C)C(=O)Nc1cccc(NC(=O)c2ccc([N+](=O)[O-])cc2Cl)c1`, the activation was 7.57% (active).

Take `O=[N+]([O-])c1ccccc1SNc1ccccn1`: the activation was 10.3% (active).

With `O=S(=O)(O)c1nc2ccccc2n1Cc1ccc(Cl)cc1`, the activation was -2.3%.

As to `COc1ccc(-c2cc3ccc(OCc4nn[nH]n4)cc3oc2=O)cc1`, the activation is 0.01%.

With `Cc1ccsc1C(C(=O)NC1CCCCC1)N(C(=O)Cc1cccs1)C1CC1` (stereo unspecified), the activation is 0.48%.

Consider `COc1cccc(C(=O)c2cc3ccc(O)cc3oc2=O)c1`, for which the activation is 2.29%.

With `Cc1ccc(-c2cc(C(=O)NCc3cn(C)nc3C)c3cc(Br)ccc3n2)cc1`, the activation is 5.13% (active).

On to `CCN(C(=O)CSc1ncn[nH]1)c1cccc2ccccc12`, for which the activation is 144% (active).

With `CCCCOc1ccc(C(=O)NCc2ccco2)cc1`, the activation is -1.35%.

Consider `CCN(CC)c1nc(-c2ccccc2)cc(C(F)(F)F)c1C#N`, for which the activation is 14.6% (active).

Consider `CCC(C)NC(=O)c1ccc(N2CCC3(CC2)OCCO3)c([N+](=O)[O-])c1` (stereo unspecified), for which the activation is 1.63%.

For `COc1ccc(Nc2cc(C)nc(-n3nc(C)cc3C)n2)cc1`, the activation was 0.3%.

With `C/C(CC(=O)Nc1cccc(F)c1)=N\NC(=O)C(=O)NC1CCCCC1`, the activation is -0.33%.

With `COc1cc(NC(=S)NNC(=O)CC(C)C)c(OC)cc1Cl`, the activation was -0.97%.

As to `CCC(c1nnnn1C1CCCC1)N(Cc1cccs1)Cc1cc2cccc(C)c2[nH]c1=O` (stereo unspecified), the activation was -1.09%.

`CCC(CC)C(=O)N1CCN(c2cccc(C)c2C)CC1`: the activation is -1.21%.

As for `CCOc1ccc2nc(Nc3nc4ccc(NC(C)=O)cc4s3)sc2c1`, the activation was 35.2% (active).

On to `COc1cc(SC#N)ccc1N=Cc1c(C)[nH]n(-c2ccc(C)cc2)c1=O`, for which the activation was 17.6% (active).

With `Cn1c(=N)n(CC(O)c2ccccc2)c2ccccc21` (stereo unspecified), the activation is -3.54%.

For `CC1Cc2ccccc2N1C(=O)CSc1nnc(-c2ccc(S(=O)(=O)N3CCCC3)cc2)n1C` (stereo unspecified), the activation was -1.17%.

In the case of `O=C(N/N=C/c1ccc(O)cc1)/C(=C/c1ccc([N+](=O)[O-])cc1)NC(=O)c1ccccc1`, the activation was -1.29%.

For the compound `COc1cc(NC(=S)NCCSc2ccc(C)cc2)cc(OC)c1`, the activation was -1.5%.

For `CCNc1nc(NC(C)C)nc(N2CC(=O)N(CC(=O)OCC)C2=N)n1`, the activation was 0.96%.

`O=C1N/C(=C/c2cccn2-c2ccccc2)C(=O)N1c1cccc(Cl)c1`: the activation is 6.96% (active).

Take `O=S(=O)(Nc1ccccn1)c1ccc(Oc2ccccc2)cc1`: the activation is -1.45%.

In the case of `Cc1cc(F)ccc1S(=O)(=O)N1CCCOC1CNC(=O)C(=O)NCCC1=CCCCC1` (stereo unspecified), the activation was -0.65%.
